Only some compounds are listed: those with a hit (about 2.8% of all), similar ones and a draw of the others.
Pol eta inh = qHTS for Inhibitors of Polymerase Eta | 1.2% of 390,000 active | Potency, µM (highest dose often 114 µM), hits mostly inhibitors | recombinant Pol eta, fluorescent DNA replication assay | AID 588591, 2011 | DNA polymerase eta (Homo sapiens), Q9Y253
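Pol eta at 10 nM preincubated with compounds 15 min at room temperature; reaction started with fluorescent substrate (50 nM final) and read kinetically at 0 and 10 min.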
POLK inh = qHTS for Inhibitors of Polymerase Kappa; DNA polymerase kappa (Homo sapiens), Q9UBT6; purified Pol kappa, fluorescent DNA synthesis assay, 10 min; Potency, µM (highest dose often 107 µM), hits mostly inhibitors; 0.53% of 400,000 active; AID 588579, 2011
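Activity was followed as the change in fluorescence between reads at 0 and 10 min after starting the reaction with 50 nM substrate. Beforehand, 10 nM polymerase had been preincubated with compound for 15 min at room temperature.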
WRN helicase inh = qHTS for Inhibitors of WRN Helicase; Bifunctional 3'-5' exonuclease/ATP-dependent helicase WRN (Homo sapiens), Q14191; WRN helicase unwinding, fluorescent forked duplex, kinetic; Potency, µM (series often up to 114 µM), hits mostly inhibitors; 0.46% of 360,000 active; note: nearly all actives have a fitted effect of over 55% in size
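Screening of the MLSMR collection measured strand separation of a quenched forked DNA duplex (100 nM) by 20 nM WRN with 2 mM ATP, all final. Compounds were preincubated with enzyme 15 min at room temperature.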
PI5P4Ka inh = qHTS for Inhibitors of phosphatidylinositol 5-phosphate 4-kinase (PI5P4K); Phosphatidylinositol 5-phosphate 4-kinase type-2 alpha (Homo sapiens), P48426; PI5P4Kalpha enzyme, ADP-Glo luminescence, 60 min; active compounds read low; max response, %; 1.2% of 330,000 active; active = max response of -50% or lower; inconclusive = between -30% and -50%; inactive = -30% or higher; note: value at the top dose of about 77 µM
Target sequence (P48426 whole entry, looked up): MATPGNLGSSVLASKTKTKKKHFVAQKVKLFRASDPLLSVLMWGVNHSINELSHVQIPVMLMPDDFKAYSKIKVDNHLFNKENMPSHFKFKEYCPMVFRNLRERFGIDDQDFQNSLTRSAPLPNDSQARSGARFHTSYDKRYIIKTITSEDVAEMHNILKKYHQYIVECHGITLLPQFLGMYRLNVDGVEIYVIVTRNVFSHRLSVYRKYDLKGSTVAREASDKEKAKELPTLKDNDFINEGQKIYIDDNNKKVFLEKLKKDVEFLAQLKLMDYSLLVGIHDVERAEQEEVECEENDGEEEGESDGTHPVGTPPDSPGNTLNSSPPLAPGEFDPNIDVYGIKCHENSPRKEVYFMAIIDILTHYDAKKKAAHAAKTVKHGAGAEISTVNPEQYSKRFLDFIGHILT
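Single end-point luminescence (ADP-Glo) quantified ADP from PI5P4Kalpha turnover; ATP 5 microM final, 1 h at RT, 0.1% CHAPS and 0.28 mM EGTA in HEPES pH 7.4.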
Pol beta inh = qHTS Assay for Inhibitors of DNA Polymerase Beta. Pol beta primer extension/strand displacement, fluorescence kinetic. Potency, µM (highest dose often 114 µM), most hits filed as inhibitors. 1.3% of 340,000 active. AID 485314, 2010
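Human Pol beta at 10 nM; strand-displacement substrate 50 nM final. Compound exposure 15 min at room temperature before start, reaction 10 min at room temperature.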
POLI inh = qHTS for Inhibitors of Polymerase Iota | AID 588590, 2011 | 1% of 390,000 active | Pol iota fluorescent replication assay, 10 min | DNA polymerase iota (Homo sapiens), Q9UNA4 | Potency, µM (series often up to 115 µM), actives largely listed as inhibitors
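Fluorescent replication assay read twice, at 0 min and 10 min after adding 50 nM (final) substrate. Enzyme (10 nM) and compounds were first incubated 15 min at room temperature; enzyme-free buffer wells were negative controls.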
Numbers stand for hits; - = inactive; ? = inconclusive; . = not tested or not shown; ! = not confirmed by another sample; [ ] = another dose, or the depositor's remark. Unless noted, calls come from the whole dose curve; as a rule, active = well fitted curve in the direction sought with a large enough effect; inconclusive = small, poorly fitted or top-dose-only effect, or another doubt; inactive = no such curve, though single readings can be large; an effect the other way counts as inactive or inconclusive.

SMILES	Pol eta inh	POLK inh	WRN helicase inh	PI5P4Ka inh	Pol beta inh	POLI inh
O=C(N/N=C\c1c[nH]c2ccccc12)c1ccc(O)cc1	-	-	-	-73	?	-
CCOc1ccccc1NC(=O)c1c(C)cc(C)nc1SCC(=O)c1cccc(OC)c1	-	-	.	.	-	-
CCOCCc1nnc(NC(=O)Cc2ccc(Br)cc2)s1	-	-	-	.	89.1µM	-
C[C@H]1CN([C@@H](C)CO)C(=O)CCCn2cc(nn2)CO[C@@H]1CN(C)C(=O)CCC(F)(F)F	-	.	-	-	.	.
NSc1nc(N)c2nc(-c3ccccc3)c(-c3ccccc3)nc2n1	-	-	-	-53	-	-
CCCCCCCCCCCCCCCC[n+]1cccc(C(=O)N(CC)CC)c1	-	-	-	-73.2!	-	?
Cc1cc(C)c2c(n1)SCCN2C(=O)Nc1ccc(C(=O)Nc2cc(Cl)ccc2C)cc1	-	-	.	.	-	-
CC1(C2CC(=O)c3c(O)ccc(O)c3C2)OCCO1 (stereo unspecified)	-	.	-	-	.	.
Cc1ccc(C2CC(=O)N3CN(c4ccc(Br)cc4)CSC3=C2C#N)o1 (stereo unspecified)	-	-	-	.	31.6µM	?
Cc1ccc(NC(=O)c2cc(N3C(=O)C=CC3=O)ccc2N2CCOCC2)cc1	-	-	35µM	-63	?	-
CC1C=CC=CC=CC=CC=CC=CC=CC(OC2OC(C)C(O)C(N)C2O)CC2OC(O)(CC(O)CC(O)C(O)CCC(O)CC(O)CC(=O)OC(C)C(C)C1O)CC(O)C2C(=O)O (stereo unspecified)	0.891µM	17.8µM	17.8µM	-	.	1.26µM
COc1ccc(Nc2nc(N3CCCC3)c3ccccc3n2)cc1	-	-	?	-	35µM	?
Cc1ccccc1Nc1c(-c2ccc(O)cc2)nc2c(C)cccn12	-	-	.	.	-	-
CCC(c1nnc(SCC(=O)Nc2c(F)cccc2F)n1Cc1ccccc1)N(C)C (stereo unspecified)	-	-	-	-	-	-
CCn1c(SCC(=O)c2ccc(CNC(C)=O)o2)nnc1-c1cccs1	?	-	-	.	44.7µM	?
COc1ccc(N(CC(=O)NC2CCS(=O)(=O)C2)S(=O)(=O)c2ccc(Cl)c(Cl)c2)cc1 (stereo unspecified)	-	-	-	-	.	-
Nc1ccc(N)c(C(=O)O)c1	1.3µM	6.3µM	32µM	-91	0.4µM	2.5µM
CCN(CC(=O)Nc1c(F)cccc1F)C(=O)c1ccc(Cl)c(S(=O)(=O)N2CCCCC2)c1	-	-	-	-	-	-
O=C(N/N=C/C(Cl)=C/c1ccc([N+](=O)[O-])cc1)C(=O)Nc1cccc(C(=O)O)c1	50.1µM	-	-	-	?	?
CCN(CC)C(=O)Oc1ccc2c(c1)O/C(=C\c1ccco1)C2=O	-	-	-	-	45µM	?
Cc1ccn2c(-c3n[nH]c(=S)n3Cc3ccccc3)c(C)nc2c1	-	-	-	-	?	-
Cc1ccc(S(=O)(=O)Nc2cc(=O)[nH]c(SCC(=O)Nc3ccccc3Cl)n2)cc1	-	-	-	-	?	-
CC(C)(Oc1ccc(-c2ccco2)cc1)C(=O)O	.	.	.	.	40µM	.
O=C(c1ccccc1Sc1ccccc1[N+](=O)[O-])N1CCCCC1	-	-	-	-	-	-
Cc1ccc(C2C(C#N)=C(N)Oc3n[nH]c(-c4cccnc4)c32)o1 (stereo unspecified)	-	-	-	?	-	28µM
SMILES	Pol eta inh	POLK inh	WRN helicase inh	PI5P4Ka inh	Pol beta inh	POLI inh
CCCCCCCCC(C)O (stereo unspecified)	.	-[12 µM]	.	.	.	.
CCSc1n[nH]c(=S)s1	-	-	-	?	-	-
N#C/C(=C\c1c(Oc2ccccc2F)nc2ccccn2c1=O)C(=O)NC1CCS(=O)(=O)C1 (stereo unspecified)	-	-	-	-	-	-
CC1(c2ccc3c(c2)OCCO3)NC(=O)N(CC(=O)c2ccc[nH]2)C1=O (stereo unspecified)	?	-	-	-53	.	?
Cc1cccc(C(=O)NCc2ccco2)c1	?	-	-[11.6 µM]	-	56µM	?
COc1cc(/C=N/N=C2/C(=O)Nc3ccccc32)ccc1O	?	-	-	-	-	-
N#C/C(=C\c1c(Oc2ccc(Br)cc2)nc2ccccn2c1=O)c1nc2ccccc2s1	-	79.4µM	.	.	-	12.6µM
CCCN(CCC)CCNC(=O)Cn1cnc2sc(C)c(S(=O)(=O)N3CCN(c4ccccc4OC)CC3)c2c1=O	-	-	.	.	-	-

Compound activity deposited in PubChem BioAssay by National Center for Advancing Translational Sciences (NCATS).
